# Bioassay records as filed in PubChem BioAssay.
# KLK7 zymogen act: proKLK7 zymogen activators, primary screen, biochemical, fluorescence intensity; 370,000 compounds, 0.9% hits; Kallikrein-7 (Homo sapiens), P49862; purified proKLK7, EDANS-DABCYL substrate fluorescence; 100% is mature enzyme control, 0% vehicle; AID 652039, 2013; activation, % at 7 µM;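 active = activation above the mean of all tested compounds plus 3 SD, computed per campaign excluding outliers beyond control limits, cut at about 13% in these data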
# NR3A LBD binder: binders of NR3A ligand-binding domain, primary screen, biophysical, differential scanning fluorimetry, uHTS. 340,000 compounds, 2.5% hits. AID 1259313, 2017. Glutamate receptor ionotropic, NMDA 3A (GRIN3A) ligand-binding domain. Tm shift relative to glycine control, % at 25 µM. NR3A LBD differential scanning fluorimetry, Tm shift; 0% = protein alone, 100% = glycine-bound protein;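 active = melting temperature shift of at least 10% of the positive control shift, at one fixed dose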
# ADAM10 inh: human ADAM10 inhibitors, primary screen, biochemical, QFRET, HTS; recombinant ADAM10, EDANS/DABCYL FRET peptide cleavage, 3 h; 370,000 compounds, 0.62% hits; Disintegrin and metalloproteinase domain-containing protein 10 (Homo sapiens), O14672; inhibition, % at 7 µM; AID 720582, 2013;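 active = inhibition above a per-campaign cutoff equal to the mean of compounds falling between control-based bounds plus 3 SD, cut at about 20% in these data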;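 also: 0% = DMSO wells while the 100% control is not disclosed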
# Target sequence (O14672 214-748 limits assumed): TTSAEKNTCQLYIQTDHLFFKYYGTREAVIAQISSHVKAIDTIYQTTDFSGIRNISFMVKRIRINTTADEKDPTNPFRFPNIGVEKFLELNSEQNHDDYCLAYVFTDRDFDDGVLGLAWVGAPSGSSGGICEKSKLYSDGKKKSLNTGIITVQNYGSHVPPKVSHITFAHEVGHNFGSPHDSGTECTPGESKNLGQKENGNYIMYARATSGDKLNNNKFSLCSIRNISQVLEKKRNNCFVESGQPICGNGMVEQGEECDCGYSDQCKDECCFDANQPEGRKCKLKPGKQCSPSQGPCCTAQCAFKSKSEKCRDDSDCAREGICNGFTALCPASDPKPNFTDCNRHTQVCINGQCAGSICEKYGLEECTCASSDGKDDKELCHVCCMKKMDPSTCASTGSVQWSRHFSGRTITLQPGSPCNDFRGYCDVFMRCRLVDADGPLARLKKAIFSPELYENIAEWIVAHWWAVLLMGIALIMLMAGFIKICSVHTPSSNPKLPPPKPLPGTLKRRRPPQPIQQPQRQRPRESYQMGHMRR
# FAS TE block: FAS thioesterase domain inhibitors, primary screen, biochemical, fluorescence intensity, uHTS; Fatty acid synthase (Homo sapiens), P49327; 360,000 compounds, 0.67% hits; inhibition, % at 15 µM; recombinant FAS-TE, OMFH fluorogenic substrate, fluorescence endpoint; AID 602261, 2012;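 active = compounds whose normalised, plate-corrected inhibition of enzyme fluorescence in the single-dose primary screen is 50% or more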;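 also: 0% = DMSO with enzyme and 100% = substrate without enzyme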
# ADAM17 inh: ADAM17 inhibitors, primary screen, biochemical, QFRET | Disintegrin and metalloproteinase domain-containing protein 17 (Homo sapiens), P78536 | recombinant ADAM17, EDANS/DABCYL FRET peptide cleavage | inhibition, % at 6.95 µM | 370,000 compounds, 0.83% hits | AID 720648, 2013;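 active = inhibition above the mean of compounds lying between control limits plus 3 SD, set per campaign, cut at about 8.5% in these data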;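 also: 0% = DMSO-only wells as the low control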
# ADAM10 confirm: human ADAM10 inhibitors, confirmation, biochemical, QFRET, triplicate; shares compounds with ADAM10 inh; ADAM10 QFRET peptide cleavage, EDANS fluorescence; inhibition, % at 6.95 µM; 2,100 compounds, 1% hits; AID 743208, 2013;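 active = inhibition above about 20% chosen separately for each screening run, limit read from the data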;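 also: 0% = DMSO wells and 100% = marimastat wells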
# ADAM17 counter: ADAM17 inhibitors, counter-screen for ADAM10 exosite inhibitor project, biochemical, QFRET, high throughput | AID 743214, 2013 | inhibition, % at 6.95 µM | ADAM17 QFRET peptide cleavage, EDANS fluorescence | 2,100 compounds, 0.5% hits | shares compounds with ADAM10 inh;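 active = mean triplicate inhibition above the solvent-only control wells' mean plus 3 SD, cut at about 12% in these data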;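 also: 0% = DMSO wells and 100% = marimastat wells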
# ADAM10 counter: ADAM10 inhibitors, counter-screen for ADAM17 exosite inhibitor project, biochemical, FRET, human ADAM10; shares compounds with ADAM17 inh; recombinant ADAM10, EDANS/DABCYL FRET peptide cleavage, 3 h; inhibition, % at 6.95 µM; 2,900 compounds, 47% hits; AID 743256, 2014;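 active = mean inhibition over the triplicate runs exceeds the activity threshold set in the earlier primary screen, cut at about 20% in these data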;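 also: 0% = DMSO wells and 100% = marimastat wells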
# ADAM17 confirm: ADAM17 inhibitors, hit retest, confirmation, biochemical, QFRET peptide cleavage; shares compounds with ADAM17 inh; recombinant ADAM17, EDANS/DABCYL QFRET peptide cleavage; inhibition, % at 6.95 µM; AID 743257, 2014; 2,900 compounds, 65% hits;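 active = mean inhibition across replicates above the hit cutoff set in the primary screen, cut at about 8.5% in these data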;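 also: 0% = DMSO wells and 100% = marimastat wells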
# Numbers without * were called inactive; / = no result shown. Hits are enriched below; roughly 4.6% of the tested compounds scored in any of these assays.
SMILES,KLK7 zymogen act,NR3A LBD binder,ADAM10 inh,FAS TE block,ADAM17 inh,ADAM10 confirm,ADAM17 counter,ADAM10 counter,ADAM17 confirm
CCC(=O)N1CCc2cc(Br)c(S(=O)(=O)N3CCCC(C(=O)NC(C)(C)C)C3)cc21 (stereo unspecified),0.1,/,1.4,/,0.3,/,/,/,/
CCCCCCCCN1C(=O)[C@@H](CC(=O)NCc2ccc(C)o2)C[C@@]2(C(=O)OC)C1=C[C@H](C1CCCC1)O[C@@H]2C,1.0,/,7.9,/,4.5,/,/,/,/
COc1ccccc1-c1c(C(F)(F)F)oc2c(CN(C)C)c(O)ccc2c1=O,6.7,2.0,-32.4,-4.4,-12.8,/,/,/,/
Cc1ccc(NC(=O)c2nc[nH]c2C(=O)N[C@H](C)c2ccccc2)cc1,0.3,-0.2,20.3*,27.7,12.7*,4.6,2.0,19.9*,11.5*
Cc1ccc(Sc2ncccc2COC(=O)Nc2c(C)cccc2C)cc1,-0.1,7.3,16.4,22.4,7.0,/,/,/,/
O=C(Nc1cccc(S(=O)(=O)Nc2ccc(Cl)cc2)c1)c1cc2c(s1)CCCC2,-0.4,32.2*,26.6*,31.1,15.4*,14.0,4.4,45.3*,27.1*
C=CC[C@@H](CC(=O)N(CCO)Cc1ccccc1)C(=O)N[C@H](COC(=O)[C@@H](CC=C)Cc1ccc(F)cc1)Cc1c[nH]c2ccccc12,1.7,3.2,39.4*,19.4,14.0*,10.4,3.8,46.4*,24.7*
CC(C)(C)OC(=O)CNC(=O)c1[nH]cnc1C(=O)NC(c1ccccc1)c1ccccc1,-0.6,-9.0,26.8*,22.0,15.8*,4.9,1.8,23.6*,14.0*
Cc1noc(C)c1S(=O)(=O)N1CCN(c2ccc([N+](=O)[O-])cc2)CC1,0.1,0.7,-6.8,10.4,-4.3,/,/,/,/
CC1(C(=O)Nc2ccc3c(c2)OCO3)Cc2c(-c3cccc(C(F)(F)F)c3)ccnc2O1 (stereo unspecified),0.2,/,21.2*,26.2,10.2*,7.3,2.7,24.1*,13.0*
Cc1nn(-c2ccccc2)c2sc(C(=O)NC3CCCCCCC3)cc12,0.0,/,-19.8,/,-3.5,/,/,/,/
Cc1cc(NC(=O)c2c(F)cccc2Cl)n(-c2nc3ccccc3[nH]2)n1,-0.7,-2.1,29.7*,24.1,10.3*,16.6,5.6,39.7*,16.7*
O=C(NNc1ccccc1Br)C(O)(c1cccc(C(F)(F)F)c1)c1cccc(C(F)(F)F)c1,-0.5,31.9*,48.6*,26.1,25.1*,11.0,3.8,52.2*,23.4*
CCOC(=O)c1c(CSc2ccccc2)oc2ccc(O)cc12,0.1,-1.7,28.9*,38.2,11.3*,6.5,2.4,42.3*,15.9*
C=CCC[C@@H](Cc1ccc(F)cc1)C(=O)OC[C@@H](NC(=O)[C@H](CC=C)CC(=O)N(CCO)Cc1ccccc1)c1ccccc1,0.0,-1.9,27.2*,21.4,11.0*,10.8,3.6,36.1*,20.3*
COc1cc(NS(=O)(=O)c2ccc(NS(=O)(=O)c3ccccc3)cc2)nc(OC)n1,0.9,0.5,4.2,-2.7,-0.3,/,/,/,/
